Source: PubChem BioAssay AID2501 (Southern Research Specialized Biocontainment Screening …, 2010)
Among all 2,200 compounds or so, about 1,200 (55%) were called active. Cut-off not given; nearly all actives show IC50 up to about 92 µM. The set was probably picked from earlier hits. This is one part of the list.

experiment: counter assay for TAg ATPase ADP read-out – biochemical, ADP-Hunter, fluorescence, counter-screen (AID 2501); conditions: series mostly up to 100 µM;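 further: purified T antigen ATPase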

| SMILES | IC50 |
| --- | --- |
| COc1cc(/C=N/NC(=O)c2cccs2)ccc1O | 4.58 µM (active) |
| Nc1ccc(-c2nc3c(Cl)cc(N)cc3[nH]2)cc1 | 4.91 µM (active) |
| Cc1cc(OCC(=O)N2CCN(c3ccc(F)cc3)CC2)c2c(C)cc(=O)oc2c1 | inactive |
| CCCC1=NN2C(=N)/C(=C\c3ccc(SCc4ccco4)o3)C(=O)N=C2S1 | inactive |
| CN(C)c1ccc(Nc2nc(N)c([N+](=O)[O-])c(N3CCOCC3)n2)cc1 | 4.28 µM (active) |
| COc1ccc(N2CSC3=C(C#N)C(c4cccc(OC)c4OC)CC(=O)N3C2)cc1 (stereo not given) | 5.84 µM (active) |
| CCS(=O)(=O)c1ncc(Cl)c(C(=O)Nc2ccc(S(=O)(=O)N3CCC(C)CC3)cc2)n1 | inactive |
| Cc1c(NC(=O)C(C)OC(=O)/C=C/c2ccco2)c(=O)n(-c2ccccc2)n1C (stereo not given) | inactive |
| COc1cc(/C=C2\SC(c3ccc(C)cc3)=NC2=O)cc(OC)c1O | 2.62 µM (active) |
| CCCn1c(SCC(=O)N2CCCC(C)C2)nnc1-c1ccccn1 (stereo not given) | inactive |
| COc1cc2c(cc1OC)C[N+](C)(C)CC2 | 72.6 µM (active) |
| Cc1ccc(NC(NC(=O)Cc2ccccc2)C(Cl)(Cl)Cl)cc1 (stereo not given) | inactive |
| O=[N+]([O-])c1ccc(SCCc2ccncc2)cc1 | inactive |
| COc1cc(/C=C2\SC(=S)N(C(Cc3ccccc3)C(=O)O)C2=O)ccc1O (stereo not given) | 6.37 µM (active) |
| CN(C)c1ccc(N2CC(C)(C)C2=O)cc1 | 3.63 µM (active) |
| COCc1cc(=O)n2[nH]c(-c3ccsc3-n3c(C)ccc3C)cc2n1 | inactive |
| COc1ccc(Cc2nc3ccccc3n2CC(=O)N/N=C/c2ccc(O)cc2)cc1OC | 4.33 µM (active) |
| Cc1ccc(S(=O)(=O)/N=C(/Sc2ccccc2C(=O)O)c2ccccc2)cc1 | inactive |
| C/C(CC(=O)Nc1ccc(N(C)C)cc1)=N\NC(=O)c1ccc([N+](=O)[O-])cc1Cl | 6.47 µM (active) |
| COc1ccccc1N1CCN(/N=C/c2ccc(O)c(O)c2)CC1 | 5.45 µM (active) |

| SMILES | IC50 |
| --- | --- |
| Cc1ccc(C2=NC(=O)/C(=C/c3cc(O)c(O)c(Br)c3)S2)cc1 | 11 µM (active) |
| CC(/C=C1\SC(=S)N(CCCC(=O)Nc2ccc(C(=O)O)c(O)c2)C1=O)=C\c1ccccc1 | inactive |
| Cc1ccc(CNc2ccc3c(c2)ncn3C(C)C)cc1 | 12.7 µM (active) |
| CCN=C(Nc1ccc2c(c1)OCO2)SC1CC(=O)N(c2ccc(OC)cc2)C1=O (stereo not given) | inactive |
| Oc1c(C(c2ccco2)N2CCN(C(c3ccccc3)c3ccccc3)CC2)sc2ncnn12 (stereo not given) | inactive |
| COC(C(=O)N/N=C(\C)CC(=O)Nc1ccc(N(C)C)cc1)c1ccccc1 (stereo not given) | 6.98 µM (active) |
| CCN(CC)c1ccc(NC(=O)c2cc3c(OC)cccc3[nH]2)cc1 | inactive |
| Oc1ccc(/C=N/Nc2ccc(Cl)nn2)cc1O | 8.65 µM (active) |
| O=C(COc1ccccc1[N+](=O)[O-])N/N=C/c1ccc(O)cc1 | 6.73 µM (active) |
| COc1cccc(C2C(C(C)=O)=C(O)C(=O)N2CCNCCO)c1 (stereo not given) | inactive |
| O=c1c2c([N+](=O)[O-])cc([N+](=O)[O-])cc2sn1Cc1ccccc1 | 77.3 µM (active) |
| Oc1ccc2c(c1)C1CCCC1(N1CCOCC1)O2 (stereo not given) | inactive |
| Cc1ccc(NC(=O)CCSc2nnc(Cc3ccccc3)o2)cc1 | inactive |
| Cc1nn(-c2cccc(Cl)c2)c2nc(-c3ccco3)cc(C(=O)O)c12 | inactive |
| CCOc1c(Br)cc(CNc2ccc(N3CCN(C(C)=O)CC3)cc2)cc1OC | 7.66 µM (active) |
| O=C1CC(c2ccc(O)c(O)c2)Oc2c1ccc(O)c2O (stereo not given) | 13.6 µM (active) |
| CCN(CC)c1ccc(NC(=O)c2ccco2)cc1 | 4.57 µM (active) |
| O=C1c2ccccc2S(=O)(=O)c2cc(C(=O)N3CCC(N4CCCC4)CC3)ccc21 | inactive |
| COc1cccc(CNC(=O)Cc2ccc(Br)cc2)c1 | inactive |
| CCC(=O)N1CCc2cc(S(=O)(=O)N(C)c3ccc(OC)cc3OC)ccc21 | inactive |

| SMILES | IC50 |
| --- | --- |
| COc1cc(C=C2C(=O)c3ccccc3C2=O)ccc1O | 4.42 µM (active) |
| CCOC(=O)N1CCN(C(=O)c2ccc3c(SCC(=O)O)c4c(nc3c2)CCCC4)CC1 | inactive |
| CSc1nc(-c2ccco2)nn1S(C)(=O)=O | inactive |
| CN(C)c1ccc(NC(=O)CN2CCC(N3CCCCC3)CC2)cc1 | 6.64 µM (active) |
| CC1OC(OCC2OC(Oc3c(-c4ccc(O)cc4)oc4cc(O)cc(O)c4c3=O)C(O)C(O)C2O)C(O)C(O)C1O (stereo not given) | 30.9 µM (active) |
| Oc1ccc(C2=Nn3c(nnc3-c3ccco3)SC2)cc1O | 4.93 µM (active) |
| COc1ccc(O)c(C(=O)C2c3ccccc3C(=O)N2c2ccc(C)cc2)c1 (stereo not given) | inactive |
| NNC(=O)c1cc(-c2ccccc2)sc1N | 8.67 µM (active) |
| NC1=NC(=O)S/C1=C\c1ccc(O)cc1 | 3.6 µM (active) |
| Cn1cccc1/C=N/NC(=O)c1cccc(OC(F)(F)C(F)F)c1 | inactive |
| CCCCCCN=C(C)c1ccccc1O | inactive |
| CCOc1cc(/C=N/Nc2nc(-c3cccs3)c(NC(C)=O)s2)ccc1O | 9.71 µM (active) |
| CC(=O)Nc1ccc(OC(=O)C(CCS(C)(=O)=O)N2C(=O)c3ccccc3C2=O)cc1 (stereo not given) | 7.41 µM (active) |
| N#C/C(=C\c1ccc(O)c(O)c1)C(=O)NCc1ccccc1 | 7.7 µM (active) |
| CCOC(=O)c1cc(-c2ccc(N)cc2)sc1N | 5.53 µM (active) |
| Oc1ccc(-c2nc3ncccn3c2Nc2ccc3c(c2)OCO3)cc1 | 5.13 µM (active) |
| Cc1ccc(NC(=O)CSc2nc3ccccc3c(=O)n2CCCC(=O)NCCCN2CCOCC2)cc1C | inactive |
| CC(C)(C)c1ccc(OCC(O)CS(=O)(=O)c2ccccn2)cc1 (stereo not given) | inactive |
| O=C(CCN1C(=O)C2CCCCC2C1=O)N1CCN(S(=O)(=O)c2cccc(F)c2)CC1 (stereo not given) | inactive |
| CC(C)(C)n1nnnc1C(c1ccncc1)N1CCN(c2ccc(O)cc2)CC1 (stereo not given) | 6.75 µM (active) |
